Bioassay records: PubChem, several laboratories
SRC3 inh: SRC3 coactivator transcriptional activity inhibitors, primary screen, cell-based, luminescence; HEK293 GAL4-SRC3 luciferase reporter; inhibition, % at 3.6 µM; hit rate 0.17% among 360,000;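 active = inhibition above a per-campaign cutoff, the mean of all compounds plus 3 SD, cut at about 60% in these data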;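 note: higher means less SRC3-driven luciferase light from the GAL4 reporter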
LMP1 NFkB inh: EBV LMP1-driven NF-kappaB luciferase reporter inhibitors, primary screen, cell-based, luminescence, single point. LMP1-induced NF-kappaB luciferase reporter cells. inhibition, % at 12.5 µM. hit rate 0.69% among 350,000. AID 504558, 2011; in the data active = inhibition above about 41%
NR5A2 inv ag: LRH-1 (NR5A2) inverse agonists, primary screen, cell-based, luminescence, HEK293T, StAR-luciferase reporter; AID 602396, 2012; inhibition, % at 3.6 µM; Nuclear receptor subfamily 5 group A member 2 (Homo sapiens), O00482; hit rate 0.13% among 360,000; LRH-1 transfected, 24 h;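 active = inhibition above the mean inhibition of all tested compounds plus 3 SD, cut at about 73% in these data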
Target sequence (O00482 whole entry, looked up): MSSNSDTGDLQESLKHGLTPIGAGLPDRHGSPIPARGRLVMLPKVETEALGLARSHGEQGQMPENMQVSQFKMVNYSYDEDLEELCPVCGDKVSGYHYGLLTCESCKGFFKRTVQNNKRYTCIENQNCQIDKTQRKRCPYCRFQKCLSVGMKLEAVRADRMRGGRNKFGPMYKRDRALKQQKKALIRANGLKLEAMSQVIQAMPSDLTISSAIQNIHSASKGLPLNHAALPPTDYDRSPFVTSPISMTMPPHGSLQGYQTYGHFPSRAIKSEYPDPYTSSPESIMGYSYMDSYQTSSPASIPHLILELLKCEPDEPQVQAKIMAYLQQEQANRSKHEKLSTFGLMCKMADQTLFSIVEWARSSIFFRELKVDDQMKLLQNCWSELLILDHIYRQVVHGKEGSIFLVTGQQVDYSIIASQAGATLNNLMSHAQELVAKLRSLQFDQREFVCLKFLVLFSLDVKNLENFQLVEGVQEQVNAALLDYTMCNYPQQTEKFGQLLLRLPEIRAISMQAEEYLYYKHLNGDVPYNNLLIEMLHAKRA
NCOA2 inhibitor: inhibition of GAL4-SRC2 driven luciferase reporter, primary screen, SRC2 inhibitor project, cell-based, luminescence; Nuclear receptor coactivator 2 (Homo sapiens), Q15596; HEK293 GAL4-SRC2 luciferase reporter; inhibition, % at 9 µM; hit rate 0.17% among 370,000; AID 651957, 2012;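 active = inhibition above the mean inhibition of all tested compounds plus 3 SD, set per campaign, cut at about 52% in these data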
SRC1 inh: SRC1 coactivator transcriptional activity inhibitors, primary screen, cell-based, luminescence | HEK293 GAL4-SRC1 luciferase reporter | inhibition, % at 3.6 µM | hit rate 0.12% among 360,000;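 active = inhibition above the campaign mean plus 3 SD, with each screening campaign given its own cutoff, cut at about 60% in these data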
Of the large screens only hits and unclear results are named; the others gave an inactive call. An excerpt weighted towards active compounds, which were near 0.78% of everything screened.

O=[N+]([O-])c1c(Nc2ccccc2O)ccc2nonc12	none
CCOc1ccc(-n2c(-c3ccc(OC)cc3)c[n+]3c2CCCCC3)cc1	NR5A2 inv ag 84
Cc1c(C(=O)Nc2nonc2-c2ccc(F)cc2)oc2ccc(F)cc12	none
CCOC(=O)[C@]12CCCCC/C=C\1N(Cc1ccc(OC)cc1)C(=O)[C@H]2CC(=O)NCc1ccccc1	none (no result: SRC3 inh, LMP1 NFkB inh, NR5A2 inv ag, SRC1 inh)
O=Cc1ccc(OCc2cccc(C(F)(F)F)c2)cc1O	none
CN1CCCN(C(=O)CSc2nnc(-c3cccnc3)n2C2CCCCC2)CC1	none (no result: SRC3 inh, LMP1 NFkB inh, NR5A2 inv ag, SRC1 inh)
CCC(C)(C)c1ccc(OCCCC[n+]2ccc(C)cc2)c(C(C)(C)CC)c1	none (no result: SRC3 inh, LMP1 NFkB inh, NR5A2 inv ag, SRC1 inh)
C/C(=N\NC(=O)c1cc(-c2ccccc2)nc2ccccc12)c1ccc(Cl)cc1	none (no result: SRC3 inh, LMP1 NFkB inh, NR5A2 inv ag, SRC1 inh)
Cc1cc(C)nc(SCC(=O)OCN2C(=O)c3ccccc3C2=O)n1	LMP1 NFkB inh 85
CSc1nc(N)nc2c1ncn2CC(=O)NCc1ccccc1	LMP1 NFkB inh 88
COc1ccc(-c2[nH]ncc2-c2ccc3c(c2)OCCO3)c(O)c1	SRC3 inh 65, LMP1 NFkB inh 64, SRC1 inh 67
O=C(CCC(=O)NNC(=O)Nc1cccc(Cl)c1)NCc1ccccc1	LMP1 NFkB inh 42.3
COc1cccc2c1-c1c(O)cccc1C2=O	none
CC(C)(C)C(=O)OC12CCCN(C1)/C(=C/c1cccnc1)C2 (configuration not stated)	none (no result: SRC3 inh, LMP1 NFkB inh, NR5A2 inv ag, SRC1 inh)
CNC(=O)C[C@H]1CC[C@H]2[C@@H](COc3ccc(NC(=O)Nc4ccccc4)cc3C(=O)N2C)O1	none (no result: SRC3 inh, LMP1 NFkB inh, NR5A2 inv ag, SRC1 inh)
O=C(O)c1ccc(N/N=C/c2ccc(OC(=O)c3cccc(Cl)c3)cc2)cc1	LMP1 NFkB inh 61
CC(C)n1nnnc1C1(C)Cn2nccc2C(=O)N1Cc1cccc(C(F)(F)F)c1 (configuration not stated)	none (no result: SRC3 inh, LMP1 NFkB inh, NR5A2 inv ag, SRC1 inh)
CCCc1c(C(=O)Nc2ccc(C(F)(F)F)cc2)cnn1-c1ccccc1	LMP1 NFkB inh 62
CCCCCCCCCn1c2c(c(=N)c3c1CCC3)CCCC2	SRC3 inh 81.3, NR5A2 inv ag 89.2 (no result: NCOA2 inhibitor)
COC(=O)c1c(-c2ccc(N(C)C)cc2)sc2ccc(OC)cc12	NCOA2 inhibitor 61.4
Nc1ncnc(N2CCc3ccccc32)c1[N+](=O)[O-]	SRC3 inh 65.4, LMP1 NFkB inh 64.9, SRC1 inh 72.8
COCCn1c(C)cc(C2=NNC(=NC3CC3)SC2)c1C	SRC3 inh 91, LMP1 NFkB inh 84, NR5A2 inv ag 87, NCOA2 inhibitor 86, SRC1 inh 89
CC(C)CN1C(=O)[C@]2(CC(=O)N(C)C2c2ccccc2)c2cc(-n3cc(CN(C)C)nn3)ccc21 (some centres not stated)	none (no result: SRC3 inh, LMP1 NFkB inh, NR5A2 inv ag, SRC1 inh)
CCCCCC(NC(=O)C1CCN(C(=O)[C@@H](NS(=O)(=O)c2ccc(C)cc2)C(C)C)CC1)C(=O)O (some centres not stated)	none
O=C1c2ccccc2CN1CCNC(=S)NC1CCCCC1	LMP1 NFkB inh 49
Cc1cc(C)c(S(=O)(=O)N2CCN(C(=O)c3ccccc3OCc3c(C)noc3C)CC2)c(C)c1	LMP1 NFkB inh 46
Clc1ccc2nc(N3CCCCC3)[nH]c2c1	none
COc1ccc(Cc2nnc(NC(=O)c3c(-c4ccccc4)noc3C)s2)cc1	LMP1 NFkB inh 52.7
COCC(=O)N1CCC(Oc2ccc(C(=O)N3C[C@H]4CC[C@H]3C4)cc2)CC1	LMP1 NFkB inh 65.3
CC(C)(C)c1ccc(-c2noc(CCC(=O)NCC3CCCO3)n2)cc1 (configuration not stated)	LMP1 NFkB inh 42.5, NCOA2 inhibitor 58.6
COc1cc(OC)c(OC)cc1/C=N/Nc1nc2ccccc2[nH]1	none
CCOc1ccc(OCc2cccc(C(=O)O)c2)cc1	LMP1 NFkB inh 83
Cc1ccc(-n2c(=O)c3c(c4cc(C)ccc4n3C)n(CC(=O)NCC3CCCO3)c2=O)cc1 (configuration not stated)	LMP1 NFkB inh 49
CCOc1ccccc1C(=O)NC1CC2CCCC(C1)N2Cc1nnnn1Cc1ccco1 (configuration not stated)	LMP1 NFkB inh 57
CCNC(=O)N(C)[C@H]1C[C@H]2c3[nH]c4cccc(-c5cccc(F)c5)c4c3CCN2C(=O)[C@H]1[C@H](C)O	none (no result: SRC3 inh, LMP1 NFkB inh, NR5A2 inv ag, SRC1 inh)
S=c1[nH]nc(C2CCCCC2)n1/N=C/c1ccncc1	SRC3 inh 69, LMP1 NFkB inh 48, SRC1 inh 71
COc1cccc2c1C(=O)c1c(O)c3c(c(O)c1C2=O)CC(O)(C(C)=O)CC3OC1CC(O)C(O)C(C)O1 (configuration not stated)	none
CCOc1ccc(NC(=O)c2cnccn2)cc1	none
CCN(CC)c1ccc(/C=N/NC(=O)c2ccco2)c(O)c1	LMP1 NFkB inh 69
COc1ccccc1OCC(=O)NNC(=O)C1CCN(c2ncnc3sc(C)c(C)c23)CC1	none
COC(=O)[C@@]12CCCCC3=C1N(CCC3)C(=O)[C@H]2CC(=O)NCCc1ccccc1OC	none (no result: SRC3 inh, LMP1 NFkB inh, NR5A2 inv ag, SRC1 inh)
O=C(O)c1ccc(N/N=C/c2ccc3nccnc3c2)cc1	SRC3 inh 62, LMP1 NFkB inh 82, NCOA2 inhibitor 68
CCOc1ccc(NC(=O)Cn2cc(C(=O)CC)c3ccccc32)cc1	LMP1 NFkB inh 71 (no result: NCOA2 inhibitor)
O=C(O)Cc1ccc(C(=O)c2ccccc2)s1	none
Oc1c(N=NC(=S)Nc2ccccc2F)c2ccccc2n1Cc1ccccc1	LMP1 NFkB inh 45
O=C(Nc1ccc(Cl)c(S(=O)(=O)N2CCOCC2)c1)c1ccc(OCC2CCCO2)cc1 (configuration not stated)	SRC3 inh 73.3 (no result: NCOA2 inhibitor)
COc1ccc(C)cc1S(=O)(=O)N(CC(=O)Nc1cc([N+](=O)[O-])ccc1C)c1ccc(C)c(C)c1	LMP1 NFkB inh 49.2
CCOC(=O)N[C@H](C(=O)N1CCC[C@H]1C(=O)NCCc1ccccc1Cl)c1ccccc1	none (no result: SRC3 inh, LMP1 NFkB inh, NR5A2 inv ag, SRC1 inh)
CCN(CC)S(=O)(=O)c1cccc(NC(=O)Nc2cccc(C(F)(F)F)c2)c1	LMP1 NFkB inh 46
Cn1c(=O)c(=O)n(C)c2cc(S(=O)(=O)N3CCN(CCO)CC3)ccc21	none (no result: SRC3 inh, LMP1 NFkB inh, NR5A2 inv ag, SRC1 inh)
COC1=CC(=O)C=C(OC)C1=O	LMP1 NFkB inh 83
COC(=O)C12OCC34C(CC5C(C)=C(O)C(=O)CC5(C)C3C(O)C1O)OC(=O)C(OC(=O)C=C(C)C)C24 (configuration not stated)	SRC3 inh 94, LMP1 NFkB inh 85, NR5A2 inv ag 97, NCOA2 inhibitor 83, SRC1 inh 96
CCSc1nnc(NC(=O)CCn2c(=O)oc3ccccc32)s1	LMP1 NFkB inh 79
COc1ccc2c(c1)c1c(c(=O)n(-c3ccc(C)cc3)c(=O)n1CC(=O)NCC1CCCO1)n2C (configuration not stated)	none
CSc1ccccc1NC(=O)C(C)N(C)CC(=O)N1CCN(Cc2ccccc2)CC1 (configuration not stated)	LMP1 NFkB inh 72
O=c1c2ccccc2nc2c3ccccc3cnn12	none
